Data as given in PubChem BioAssay.
Several values for one entry are separate records, joined by “and”; a condition that tells them apart may be missing. Equal entries are not always repeated. Records with an inconclusive call do not appear. Activity calls are given as the source filed them.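 The calls were made as follows, unless noted: active = response below a set limit, under 55% cells CD8-positive and vesicle-bound, and CD8 cells' 90th-percentile brightness under 279; inactive = the rest.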 Peptide text beside a SMILES is read from it.

Experiment: modulators of AGP1-GFP expression in yeast TOR pathway, primary screen, cell-based, multiplex flow cytometry, S. cerevisiae (AID 1887;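 active = GFP signal above the screen-wide mean plus 3 SD, that is over about 124.5% of the solvent control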;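 also: AGP1-GFP fusion strain of S. cerevisiae within a five-strain barcoded multiplex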)
Settings: 3 h, at 10 µM, stronger effect = higher value
With `COc1ccc2cc(C3(C)NC(=O)NC3=O)ccc2c1` (stereo not given) the GFP response, % of DMSO was 99.7% (inactive). For `CC1(C)CC(=O)c2c(nc3ccccc3c2N)C1`, the GFP response, % of DMSO was 99.2% (inactive). For `Cc1ccccc1C(=O)Oc1ccc(Sc2ccc(O)cc2)cc1`, the GFP response, % of DMSO was 100% (inactive). With `O=C(NC1CC1)C1CCN(C2CCN(C(=O)Cc3ccc(F)cc3)CC2)CC1` the GFP response, % of DMSO was 90.5% (inactive). With `CCc1cc(/C(Cc2ccccn2)=N\O)c(O)cc1O` the GFP response, % of DMSO was 91.4% (inactive). With `CC(=O)NC(CC(C)C)C(=O)NC(Cc1ccccc1)C(N)=O` (stereo not drawn) (Ac-Leu-Phe-NH2; configuration not given here) the GFP response, % of DMSO was 103% (inactive). In the case of `CN(C)c1ccc(C(CN)c2c[nH]c3ccccc23)cc1` (stereo not given), the GFP response, % of DMSO was 107% (inactive). In the case of `CCn1cc(C(=O)O)c(=O)c2ccc(C)nc21`, the GFP response, % of DMSO was 106% (inactive). For `CN1[C@@H]2CC(OC(=O)[C@H](CO)c3ccccc3)C[C@H]1[C@@H]1O[C@@H]12` (stereo not given in full), the GFP response, % of DMSO was 114% (inactive) and 103% (inactive). With `CCOc1cc2c3c(c1)C(C)=CC(C)(C)N3C(=O)C2=O` the GFP response, % of DMSO was 102% (inactive). With `Cc1ccc(C)c(OCCCC(C)(C)C(=O)O)c1` the GFP response, % of DMSO was 89.6% (inactive). In the case of `CC1(C)C(=O)OC(C(=O)c2ccc(Cl)cc2)C(C)(C)C1=O` (stereo not given), the GFP response, % of DMSO was 103% (inactive). In the case of `CC1(CC(=O)Nc2ccccc2)NC(=S)N(c2ccccc2)N1` (stereo not given), the GFP response, % of DMSO was 104% (inactive). In the case of `COc1cc2c(cc1OC)C(C)=NC1(CCCCC1)C2`, the GFP response, % of DMSO was 107% (inactive). With `Cc1occc(=O)c1O` the GFP response, % of DMSO was 86.1% (inactive). For `COC1CCN(Cc2cn(Cc3ccccc3)nc2-c2cc3ccccc3o2)CC1`, the GFP response, % of DMSO was 98.9% (inactive). In the case of `COc1cccc2c(O)cc(=O)n(C)c12`, the GFP response, % of DMSO was 100% (inactive). For `CCN1C(=O)C(CC(=O)Nc2ccc(F)cc2)N(Cc2ccco2)C1=S` (stereo not given), the GFP response, % of DMSO was 114% (inactive). In the case of `O=C(Cc1ccccc1[N+](=O)[O-])NCc1ccncc1`, the GFP response, % of DMSO was 97.4% (inactive). In the case of `O=C1CC2(CCCC2)CC(=O)N1CCCCN1CCN(c2ncccn2)CC1`, the GFP response, % of DMSO was 106% (inactive). With `CCC(=O)c1ccc(OCc2ccc(C(=O)OC)cc2)cc1` the GFP response, % of DMSO was 98.6% (inactive). For `COc1cccc(NC(=O)C2CC(=O)OC23CCOC(C)(C)C3)c1` (stereo not given), the GFP response, % of DMSO was 94.2% (inactive).

Experiment: inhibitors of CD8+ T cell-vesicle binding, pilot screen, LFA-1/ICAM-1 modulator project, MLPCN validation set, flow cytometry (AID 2523);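 as to vesicle binding response: mean PE anti-B7-1 fluorescence of CD8+ cells relative to row control; 100% = QL9-loaded vesicles with DMSO vehicle in the same plate row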
Settings: 2C mouse CD8+ T cells, at 7 µM, stronger effect = lower value; double positive events: measured here: CD8+/vesicle+ event percentage
For `CC(C)(C)OC(=O)N1CC(O)CC1C(=O)OCC(=O)c1ccc(Cl)cc1` (stereo not given), the vesicle binding response was 222% (inactive) and the double positive events was 61.3%. In the case of `O=C(O)c1ccc(OCCn2ccnc2)cc1`, the vesicle binding response was 173% (inactive) and the double positive events was 66.1%. In the case of `CCOc1ccc2ccccc2c1CNc1nnnn1C`, the double positive events was 65.8% and the vesicle binding response was 1400% (inactive). With `COc1ccccc1N1C(=O)C2CC(C)=C(C)CC2C1=O` (stereo not given) the vesicle binding response was 164% (inactive) and the double positive events was 63%. With `Cc1coc2c1c(C)cc1oc(=O)c(Cc3ccccc3)c(C)c12` the double positive events was 56.9% and the vesicle binding response was 138% (inactive). For `COc1cc2c3c(c1)C(C)CC(C)(C)N3C(=O)C2=O` (stereo not given), the vesicle binding response was 199% (inactive) and the double positive events was 58.1%. For `NS(=O)(=O)c1cc2c(cc1Cl)NCNS2(=O)=O`, the double positive events was 62.4% and the vesicle binding response was 245% (inactive). For `O=C(O)C1Cc2ccccc2CN1S(=O)(=O)c1ccccc1` (stereo not given), the double positive events was 60.9% and the vesicle binding response was 186% (inactive). With `COc1cccc(C2CC(=O)C3=C(C2)Nc2ccccc2N(C(=O)CCC(=O)O)C3c2ccc(F)cc2)c1` (stereo not given) the double positive events was 64% and the vesicle binding response was 213% (inactive). In the case of `CCC(C(=O)Nc1ccc2c(c1)OCCO2)c1ccccc1` (stereo not given), the double positive events was 58.6% and the vesicle binding response was 143% (inactive). With `COc1ccc(C2C(C(=O)c3ccco3)=C(O)C(=O)N2CC2CCCO2)cc1` (stereo not given) the vesicle binding response was 351% (inactive) and the double positive events was 62.9%. With `C=CCNC(=O)c1ccc(-c2cccc([N+](=O)[O-])c2)o1` the double positive events was 52.6% and the vesicle binding response was 773% (inactive). With `CC12CCC(C(=O)N(CCC#N)CCC#N)(CC1=O)C2(C)C` (stereo not given) the vesicle binding response was 5730% (inactive) and the double positive events was 61.1%. In the case of `CC(=O)c1c(C)c(C)c2n1CCn1c(C)ccc1-2`, the double positive events was 60.2% and the vesicle binding response was 141% (inactive). In the case of `COc1cc2cc(C)nc(Cc3cccc4ccccc34)c2cc1OC`, the vesicle binding response was 204% (inactive) and the double positive events was 59.9%. For `Cc1oc2cc(O)cc(O)c2c(=O)c1-c1ccc2c(c1)OCCCO2`, the double positive events was 60.8% and the vesicle binding response was 195% (inactive). In the case of `O=CNC1CCCc2c1[nH]c1ccc(Cl)cc21` (stereo not given), the vesicle binding response was 173% (inactive) and the double positive events was 64.4%. In the case of `COc1ccc2cc(C3(C)NC(=O)NC3=O)ccc2c1` (stereo not given), the double positive events was 60.5% and the vesicle binding response was 147% (inactive). For `CC1(C)CC(=O)c2c(nc3ccccc3c2N)C1`, the double positive events was 62.1% and the vesicle binding response was 259% (inactive). With `Cc1ccccc1C(=O)Oc1ccc(Sc2ccc(O)cc2)cc1` the double positive events was 62.4% and the vesicle binding response was 255% (inactive). With `O=C(NC1CC1)C1CCN(C2CCN(C(=O)Cc3ccc(F)cc3)CC2)CC1` the vesicle binding response was 48% (active) and the double positive events was 38%. In the case of `CCc1cc(/C(Cc2ccccn2)=N\O)c(O)cc1O`, the vesicle binding response was 51.2% (active) and the double positive events was 52.1%. For `CC(=O)NC(CC(C)C)C(=O)NC(Cc1ccccc1)C(N)=O` (stereo not drawn) (Ac-Leu-Phe-NH2; configuration not given here), the vesicle binding response was 128% (inactive) and the double positive events was 60.5%. For `CN(C)c1ccc(C(CN)c2c[nH]c3ccccc23)cc1` (stereo not given), the double positive events was 61.4% and the vesicle binding response was 112% (inactive). With `CCn1cc(C(=O)O)c(=O)c2ccc(C)nc21` the double positive events was 55.9% and the vesicle binding response was 172% (inactive). With `CN1[C@@H]2CC(OC(=O)[C@H](CO)c3ccccc3)C[C@H]1[C@@H]1O[C@@H]12` (stereo not given in full) the double positive events was 62.9% and 62.1% and the vesicle binding response was 177% (inactive) and 215% (inactive). With `CCOc1cc2c3c(c1)C(C)=CC(C)(C)N3C(=O)C2=O` the double positive events was 43.2% and the vesicle binding response was 11.7% (active). In the case of `Cc1ccc(C)c(OCCCC(C)(C)C(=O)O)c1`, the vesicle binding response was 203% (inactive) and the double positive events was 62.8%. In the case of `CC1(C)C(=O)OC(C(=O)c2ccc(Cl)cc2)C(C)(C)C1=O` (stereo not given), the double positive events was 66.1% and the vesicle binding response was 261% (inactive). In the case of `CC1(CC(=O)Nc2ccccc2)NC(=S)N(c2ccccc2)N1` (stereo not given), the vesicle binding response was 9640% (inactive) and the double positive events was 49.5%. With `COc1cc2c(cc1OC)C(C)=NC1(CCCCC1)C2` the double positive events was 62.8% and the vesicle binding response was 215% (inactive). With `Cc1occc(=O)c1O` the double positive events was 65.3% and the vesicle binding response was 198% (inactive). For `COC1CCN(Cc2cn(Cc3ccccc3)nc2-c2cc3ccccc3o2)CC1`, the double positive events was 61.8% and the vesicle binding response was 243% (inactive). With `COc1cccc2c(O)cc(=O)n(C)c12` the vesicle binding response was 169% (inactive) and the double positive events was 61.5%. In the case of `CCN1C(=O)C(CC(=O)Nc2ccc(F)cc2)N(Cc2ccco2)C1=S` (stereo not given), the double positive events was 62.4% and the vesicle binding response was 194% (inactive). For `O=C(Cc1ccccc1[N+](=O)[O-])NCc1ccncc1`, the double positive events was 63.2% and the vesicle binding response was 243% (inactive). In the case of `O=C1CC2(CCCC2)CC(=O)N1CCCCN1CCN(c2ncccn2)CC1`, the vesicle binding response was 1050% (inactive) and the double positive events was 64.3%. In the case of `CCC(=O)c1ccc(OCc2ccc(C(=O)OC)cc2)cc1`, the double positive events was 54.8% and the vesicle binding response was 127% (inactive). For `COc1cccc(NC(=O)C2CC(=O)OC23CCOC(C)(C)C3)c1` (stereo not given), the vesicle binding response was 24.9% (inactive) and the double positive events was 58.3%.
